# In the OligoGym collection:
# Target: VGLL2
# Assay: pooled miR-30 sensor sort-seq; sequence = guide strand
# Settings: shRNA
# Note: reference of the scale not given here.
row,Sequence,sensor-assay potency score (higher = more potent)
1,TAAAATCTGACAGTAGTAGTGC,0.941
2,TTAAACATAACTCAGTCTTTGG,-0.689
3,TTCTCTACCACAGTCTTAGATG,-1.22
4,TATAATCACACTACCTAACAAA,-1.39
5,TAATGTTCGTCTCTTCTTCCTC,-0.332
6,TAACAAAATAATTCACATCAGC,-0.803
7,TACTTCTCTACCACAGTCTTAG,-0.503
8,TAAGTGAAGAGGACGCAGCGGG,-0.197
9,TTGACTTCTCTTTACTTCTCTA,-0.415

# Target: VIPR2
# Assay: as above
# Settings: shRNA
row,Sequence,sensor-assay potency score (higher = more potent)
1,TCTGGGAACGTCTCTGACCATC,-1.08
2,TCTTGTACTGAGACTGGTCGTT,-0.0864
3,TTCAGGTGGATGTAATTCCTGG,-0.512
4,TAAAACGTGATCTTGCTCTCAT,1.2
5,TTGACCAGCACTGAGATGGCTC,-0.324
6,TTTCGCTTCAGCTCGCACTGCA,0.156
7,TTCACCAGAATATAAAACGTGA,-0.447
8,TTGCTGAAGACTTTTGGGCAGG,-1.06
9,TTTGCTGTAAAAATTGCTGAAG,-0.647
10,TTTGAGACCTCAGAAGCTCTGC,0.397
11,TTTTGCTTATGTTTCCTGCTTT,0.362
12,TAGTGGACGCCGAACAGCGGGA,-0.939

# Target: VKORC1
# Assay: as above
# Settings: shRNA
row,Sequence,sensor-assay potency score (higher = more potent)
1,ATAGCATAGGTGGTGATACAAA,-1.7
2,TAGGTGGTGATACAAACAATGC,-1.84
3,AACAATGCAGAAATCATAGAGC,-0.667
4,TCACGTTGATAGCATAGGTGGT,-0.749
5,ATAGGTGGTGATACAAACAATG,-1.33
6,TAGAGCACGAAGAACAGGATCC,-0.705
7,AGCACGAAGAACAGGATCCAGG,-2.45
8,TTGATTGAGGATGCTGTCCTGT,0.167
9,TCATAGAGCACGAAGAACAGGA,0.298
10,TTGATAGCATAGGTGGTGATAC,-0.976
11,TTGGACCTTCCGGAAACTGAGC,-1.21
12,TAGAGCGAGAGCACTAAGCCCG,-0.598

# Target: VN1R2
# Assay: as above
# Settings: shRNA
row,Sequence,sensor-assay potency score (higher = more potent)
1,TTATTGGATACAAAGCAGGAGA,-0.969
2,TTAGATAGGATAACCAAGGAGT,-0.311
3,TTGGGGTAGAGATTGTTCCTAC,-0.232
4,TTCTTTGTGATGTTGTTGTTGC,-0.241
5,TTTGGTGGGTTTCTCTCCGTGT,-0.0937
6,TAACATAATGCAAAGGTGCTCA,-0.437
7,TAAACGTAGGTGATGAAGGAAA,-0.975
